Laboratory results reported in PubChem BioAssay (EPA / NIEHS).
Inconclusive results are not listed. The source made the active and inactive calls. The calls were made as follows: active = hit-call score of the fitted dose curve at least 0.9, where 1 is the maximum; inconclusive = response in the unintended direction; inactive = score below 0.9.

What follows are compounds tested against human Retinoic Acid Receptor gamma (RARg), RARG (gene 5916) (UniProt P13631) (assay: ATG_RARg_TRANS: Attagene TRANS-FACTORIAL HepG2 Assay for human Retinoic Acid Receptor gamma (RARg) (AID 2283009);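 as to AC50: AC50 is for reporter induction above DMSO meaning RARg activation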).
Description: ATG_TRANS is a cell-based, multiplexed-readout assay that uses HepG2, a human liver cell line, with measurements taken at 24 hours after chemical dosing in a 24-well plate.ATG_RARg_TRANS is one of 30 assay component(s) measured or calculated from the ATG_TRANS assay. It is designed to make measurements of mRNA induction, a form of inducible reporter, as detected with fluorescence intensity signals by Reverse transcription polymerase chain reaction (RT-PCR) and Capillary electrophoresis technology.Data from the assay component ATG_RARg_TRANS was analyzed into 1 assay endpoint. This assay endpoint, ATG_RARg_TRANS, was analyzed in the positive analysis fitting direction relative to DMSO as the negative control and baseline of activity. Using a type of inducible reporter, measures of mRNA for gain-of-signal activity can be used to understand the reporter gene at the transcription factor-level as they relate to the gene RARG. Furthermore, this assay endpoint can be referred to as a primary readout, because this assay has produced multiple assay endpoints where this one serves a reporter gene function. To generalize the intended target to other relatable targets, this assay endpoint is annotated to the nuclear receptor intended target family, where the subfamily is non-steroidal.
Human liver HepG2 cells are transiently transfected with multiple reporter transcription units (MRTUs) in 6-well plates using FuGene 6 reagent (Roche; 3 ml FuGene/1 mg DNA). The MRTU constructs are regulated by a cis-regulating element (promoter). […] A major difference between the CIS and TRANS system is that in CIS activities of endogenous TFs are measured, whereas the TRANS assay evaluates changes in activities of exogenous, chimeric NR-Gal4 proteins. […] At the end of 24 hour incubation, total RNA was isolated using TriZol reagent (Invitrogen). The isolated RNA is then reverse-transcribed using oligo(dT) primer and Mo-MLV reverse transcriptase (Invitrogen) with DNAse I (Ambion) treatment for 30 min. The one-tenth of the produced cDNA was amplified by PCR using Taq DNA polymerase (Invitrogen) and two reporter sequence-specific primers. The PCR products were fluorescently labeled by primer extension with 6-arboxyfluorescein (6-FAM) 5'-labeled reporter sequence-specific primer (2 min at 95 C, 20 s at 68 C and 10 min at 72 C) and these products were digested with 5U of HpaI (New England Biolabs) for 2h at 37 C. […] The raw capillary electrophoresis data was processed using Attagraph software (Attagene).

human Retinoic Acid Receptor gamma (RARg), RARG (gene 5916), sequence (P13631 whole entry, looked up): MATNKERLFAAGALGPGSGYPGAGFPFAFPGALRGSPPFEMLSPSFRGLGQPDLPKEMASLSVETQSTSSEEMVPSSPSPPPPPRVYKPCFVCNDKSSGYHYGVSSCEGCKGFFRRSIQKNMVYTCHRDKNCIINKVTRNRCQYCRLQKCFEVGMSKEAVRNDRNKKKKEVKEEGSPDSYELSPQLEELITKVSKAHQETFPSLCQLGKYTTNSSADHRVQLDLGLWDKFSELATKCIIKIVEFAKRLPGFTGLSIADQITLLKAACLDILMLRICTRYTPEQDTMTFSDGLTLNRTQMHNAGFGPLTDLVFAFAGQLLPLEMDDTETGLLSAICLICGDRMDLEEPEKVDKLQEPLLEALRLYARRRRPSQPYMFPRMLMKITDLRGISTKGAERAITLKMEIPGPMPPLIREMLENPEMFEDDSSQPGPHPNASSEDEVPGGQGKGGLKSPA

outcome, inactive:
CN(c1nccc(=O)[nH]1)C1CCN(c2nc3ccccc3n2Cc2ccc(F)cc2)CC1
CCCC(C)=O
CC1CC(O)CC(C)(C)C1 (stereo not given)
CCCCCCCC(=O)OCC(O)CO (stereo not given)
Cc1c(C2(c3cc(Br)c(O)c(Br)c3C)OS(=O)(=O)c3ccccc32)cc(Br)c(O)c1Br
CCCCCCCCCCCCCCN(CCO)CCO
C=C(CC(=O)O)C(=O)O
CCCCCCCCCCCC(=O)OCC(O)CO (stereo not given)
CC1=NN(c2ccc(S(=O)(=O)O)cc2)C(=O)C1
O=C(Nc1ccc([N+](=O)[O-])cc1)Nc1ccc([N+](=O)[O-])cc1 (tested in a mixture with another compound)
O=C(O)CNc1ccccc1
O=CCc1ccccc1
N#Cc1ccc(CC(=O)c2cccc(C(F)(F)F)c2)cc1
CC1(C)C2=CCCC(C)(C)[C@]23CC[C@H]1C3
CC(=O)c1c(C)c([N+](=O)[O-])c(C(C)(C)C)c([N+](=O)[O-])c1C
CC[N+](C)(CC)CC
CCOC(=O)CN
CCOC(=O)COC(=O)c1cc(Oc2ccc(C(F)(F)F)cc2Cl)ccc1[N+](=O)[O-]
CCCC(O)C(O)CO (stereo not given)
CCC1(C)NC(=O)NC1=O (stereo not given)
CN(C)CCOc1ccc(/C(=C(/CCCl)c2ccccc2)c2ccccc2)cc1
OCCOCCN1CCN(C2=Nc3ccccc3Sc3ccccc32)CC1
CCCCC1CCC(O)CC1 (stereo not given)
C[C@H]1C[C@@H](O)CC(C)(C)C1
O=C(O)c1cccnc1C(=O)O
CCCCCCCCCCCC(=O)OC[C@@H](O)[C@H]1OC[C@H](O)[C@H]1O
O=[N+]([O-])c1ccc(O)cc1C(F)(F)F
CC(=O)OCCCc1ccccc1
Nc1ccc(NCCO)c([N+](=O)[O-])c1
COc1cc(C(C)C)ccc1C
CCCCCCCCCC(C)C=O (stereo not given)
CC(C)CC(C)CC(O)CC(C)C (stereo not given)
CCCCCCCCCCCCCC(=O)OCC(O)CO (stereo not given)
CC(O)C1CCCCC1 (stereo not given)
CCOc1ccc(N=Nc2ccc(C=Cc3ccc(N=Nc4ccc(OCC)cc4)cc3S(=O)(=O)O)c(S(=O)(=O)O)c2)cc1
CCC(=O)O[C@@H]1C[C@H]2CC[C@]1(C)C2(C)C
CC(=O)O[C@H]1C[C@@H]2CC[C@@]1(C)C2(C)C
Cc1ccc(C)o1
CCCCCCOCCOCCO

AC50, active:
CCc1cc(Cc2cc(CC)cc(C(C)(C)C)c2O)c(O)c(C(C)(C)C)c1 9.1 µM
